The list is not random: actives were taken first. Their share in the collection is about 1.6%.
Efflux pump mplx: blocks antifungal efflux pumps in multiplex yeast assay; S. cerevisiae Candida pump triplex, Nile Red efflux; AID 485275; hit rate 0.44% among 330,000; inhibition, % at 10 µM;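 active = plate passing quality check with inhibition over a set limit, or well fluorescence over plate mean plus 4 SD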;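 note: Nile Red retained in pooled yeast measured as flow cytometry median fluorescence; 0% = buffer negative control and 100% = Enniatin B positive control; higher means more Nile Red kept so more efflux inhibition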
ATG4B inh: ATG4B (human) cysteine protease inhibition | inhibition, % at 8.33 µM | ATG4B cleavage of LC3-PLA2, NBD-HPC fluorescence, 1 h | AID 504462 | hit rate 0.51% among 340,000; in the data active = inhibition above about 40%
GRK2 aptamer HTS: blocks RNA aptamer binding to human GRK2. inhibition of aptamer binding, % at 10 µM. hit rate 0.59% among 330,000. bead flow cytometry, FAM-aptamer displacement from GRK2. AID 488847;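 active = inhibition of aptamer binding above 40%, roughly 3 SD of noise, on plates passing a quality check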;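 note: median bead fluorescence of bound FAM aptamer so fluorescent compounds give negative values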
Target sequence (P25098 whole entry, looked up): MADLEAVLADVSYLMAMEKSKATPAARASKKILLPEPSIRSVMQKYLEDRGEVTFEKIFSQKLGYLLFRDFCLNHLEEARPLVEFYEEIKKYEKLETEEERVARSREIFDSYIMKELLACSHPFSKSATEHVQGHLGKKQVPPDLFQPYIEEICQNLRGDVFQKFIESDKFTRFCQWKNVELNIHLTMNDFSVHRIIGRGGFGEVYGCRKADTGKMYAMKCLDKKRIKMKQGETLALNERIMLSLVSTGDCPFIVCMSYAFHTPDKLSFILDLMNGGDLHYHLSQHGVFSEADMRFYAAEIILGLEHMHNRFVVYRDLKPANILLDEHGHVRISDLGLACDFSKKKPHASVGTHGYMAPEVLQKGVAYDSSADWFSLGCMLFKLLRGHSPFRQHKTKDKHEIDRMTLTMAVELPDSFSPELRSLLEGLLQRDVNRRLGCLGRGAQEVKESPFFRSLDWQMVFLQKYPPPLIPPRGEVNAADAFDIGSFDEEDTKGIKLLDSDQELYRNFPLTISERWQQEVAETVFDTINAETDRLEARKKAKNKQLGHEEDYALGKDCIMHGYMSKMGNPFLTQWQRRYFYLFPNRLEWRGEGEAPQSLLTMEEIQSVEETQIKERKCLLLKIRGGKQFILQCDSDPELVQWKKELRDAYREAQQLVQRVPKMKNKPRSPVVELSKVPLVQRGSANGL
CR mimetic SO: yeast age-related superoxide inhibition as caloric restriction mimetic. S. cerevisiae aged cells, superoxide DHE fluorescence; active compounds read low. superoxide response (% of plate mean), % at 10 µM. hit rate 0.18% among 330,000. AID 2690;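 active = superoxide response under a set limit, about three screen SD below normal, cut at about 65% in these data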;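 note: yeast aged for seven days with compound at 30 °C before DHE staining; 100% = average MFI of all compound-treated wells on the plate with controls excluded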
Cmpd fluor yeast: counter-screen for efflux pump inhibitors: compound fluorescence. shares compounds with Efflux pump mplx. S. cerevisiae AD/pABC3, flow cytometry. fluorescence ratio to DMSO, % at 10 µM. hit rate 4% among 1,700. AID 588517;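 active = fluorescence ratio to DMSO above its plate's cutoff, the plate mean ratio plus 5 SD, cut at about 210% in these data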;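 note: unstained yeast with no Nile Red so the signal is compound autofluorescence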
CaMdr1 efflux inh: Candida Mdr1 efflux pump inhibition | shares compounds with Efflux pump mplx | S. cerevisiae AD/CaMDR1, Nile Red efflux, flow cytometry | inhibition, % at 10 µM | hit rate 1% among 1,700; in the data active = inhibition above about 26%;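 note: 0% = DMSO vehicle and 100% = reference inhibitor; higher means more Nile Red retained so more efflux inhibition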
Cdr2 pump inh: Candida Cdr2 efflux pump inhibition; Nile Red retention ratio vs DMSO, % at 10 µM; hit rate 4% among 1,700; shares compounds with Efflux pump mplx; S. cerevisiae AD/CaCDR2, Nile Red retention, flow cytometry; in the data active = Nile Red retention ratio vs DMSO above about 190%;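 note: higher ratio means more blocking of Cdr2 efflux of the dye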
CaCdr1 efflux inh: inhibitors of Candida albicans Cdr1 efflux pump; hit rate 1% among 1,700; inhibition, % at 10 µM; S. cerevisiae AD/CaCDR1, Nile Red efflux, flow cytometry; shares compounds with Efflux pump mplx; AID 588522;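 active = inhibition above the screen-wide mean plus twice its standard deviation, cut at about 32% in these data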
An asterisk follows results filed as active; nt = no result shown.

SMILES | Efflux pump mplx | ATG4B inh | GRK2 aptamer HTS | CR mimetic SO | Cmpd fluor yeast | CaMdr1 efflux inh | Cdr2 pump inh | CaCdr1 efflux inh
CCc1nnc(NC(=O)COc2ccc3ccccc3c2)s1 | 0 | -12 | 3 | 109 | 114 | 0 | 106 | 0
O=C(N/N=C/c1cccs1)c1ccc2c(c1)OCO2 | 11* | 37 | 2 | 114 | 95 | 0 | 112 | 0
CCCCCCCCCCOC(=O)Cn1c(COc2ccc(Cl)cc2)[n+](C)c2ccccc21 | 3.1* | -3 | 0 | 93 | 115 | 0 | 222* | 0
C[C@H](NC(=O)c1nc[nH]c1C(=O)N[C@@H](Cc1ccccc1)C(=O)OCc1ccccc1)C(=O)OCc1ccccc1 | 0 | -18 | 0 | 98 | nt | nt | nt | nt
O=C(CSc1nc2ccccc2c(=O)n1-c1ccccc1)c1cccc([N+](=O)[O-])c1 | 0 | -3 | 0 | 99 | nt | nt | nt | nt
CC1CCCCN1C(=O)c1ccc(C(=O)N2CCCCC2C)cc1 (configuration not stated) | 0 | -5 | 0 | 95 | nt | nt | nt | nt
CCN1C(=O)/C(=C\c2cccs2)C(C(=O)OC)=C1C | 0 | 3 | 3 | 122 | nt | nt | nt | nt
COc1cc(OC)c(N(C)S(=O)(=O)c2cccc(C(=O)Nc3nccs3)c2)cc1Cl | 0 | -15 | 1 | 84 | nt | nt | nt | nt
O=C(Cc1ccc(F)cc1)OCC(=O)N1CCN(S(=O)(=O)c2ccc(Cl)cc2)CC1 | 0.5* | -2 | 1 | 125 | 105 | 0 | 95 | 0
COc1ccc(S(=O)(=O)N2CCC(C(=O)N3CCc4ccccc4C3)CC2)cc1 | 0 | 13 | 0 | 93 | nt | nt | nt | nt
O=C(N/N=C\c1ccc(CNS(=O)(=O)c2ccccc2)o1)C(=O)Nc1ccc(F)cc1 | 0 | 3 | 0 | 106 | nt | nt | nt | nt
Cc1ccc(CN2CC(C(=O)Nc3ccc(S(=O)(=O)N4CCCCC4)cc3)CC2=O)cc1 (configuration not stated) | 16* | -14 | 10 | 111 | 97 | 0 | 110 | 0
CN(C)c1ccc(/C=N/NC(=O)c2nnn(-c3nonc3N)c2COc2ccc(F)cc2)cc1 | 0 | -6 | 0 | 105 | 91 | 0 | 114 | 0
CCOc1ccc(-c2c(C(=O)N/N=C/c3ccc(O)cc3)nnn2-c2nonc2N)cc1 | 0 | -11 | 1 | 98 | 98 | 0 | 101 | 0
Cc1cc(NC(=O)C(C)SCC(=O)OCc2ccc([N+](=O)[O-])cc2)no1 (configuration not stated) | 0 | -5 | 4 | 93 | nt | nt | nt | nt
COc1cc(NC(=O)C2CCCCN2)ccc1OCC(C)C (configuration not stated) | 0.5* | -1 | 2 | 111 | 98 | 0 | 100 | 0
O=C1C(Cc2ccccc2)Nc2ncnc(N3CCN(c4ccccc4)CC3)c2N1Cc1ccccc1 (configuration not stated) | 0 | 3 | 2 | 90 | 105 | 0 | 87 | 0
C[C@@]12C(=O)Nc3ccc(F)cc3C(=O)N1[C@H]1c3cc(Cl)ccc3OC[C@@H]1[C@@H]2c1ccccc1 | 0 | -5 | 8 | 102 | 128 | 0 | 127 | 0
O=C(Nc1ccccc1O)c1ccccc1O | 1.1* | -1 | 2 | 106 | 105 | 0 | 97 | 0
CCC1Nc2ncnc(N3CCN(c4ccccc4)CC3)c2N(Cc2ccc(Br)cc2)C1=O (configuration not stated) | 0 | -1 | 0 | 99 | nt | nt | nt | nt
COC(=O)C1=C(C)N=c2s/c(=C/c3ccoc3)c(=O)n2C1c1ccccc1 (configuration not stated) | 0.5* | 1 | 2 | 99 | 140 | 0 | 121 | 0
O=C(O)C1Sc2[nH]c(=O)sc2C2c3cc(Br)ccc3OC(=O)C12 (configuration not stated) | 1.5* | 5 | 0 | 103 | 90 | 0 | 102 | 0
O=S(=O)(Nc1ncnc2sc3c(c12)CCC3)c1cc(F)ccc1F | 0 | 1 | 0 | 116 | nt | nt | nt | nt
CCOc1ccc(-c2c(C(=O)N/N=C(\C)c3ccccc3OC)nnn2-c2nonc2N)cc1 | 0 | -7 | 3 | 110 | 98 | 0 | 92 | 0
Cc1ccc(Cn2nnc3c(=O)[nH]c(C4CCN(S(=O)(=O)c5ccccc5)CC4)nc32)cc1 | 0 | -12 | 0 | 85 | 102 | 0 | 110 | 0
SMILES | Efflux pump mplx | ATG4B inh | GRK2 aptamer HTS | CR mimetic SO | Cmpd fluor yeast | CaMdr1 efflux inh | Cdr2 pump inh | CaCdr1 efflux inh
COc1ccc(NC(=O)/C(C#N)=C/c2ccc(OCc3ccccc3F)cc2)cc1 | 6.5* | -4 | 0 | 102 | 96 | 0 | 100 | 0
O=C1CCCC2=C1CC(C(=O)OCc1ccccc1)C(=O)N2Cc1ccccc1 (configuration not stated) | nt | 0 | nt | nt | nt | nt | nt | nt
COc1cc(CC(NC(C)=O)C(=O)NC2CCN(S(=O)(=O)c3ccc(NC(C)=O)cc3)CC2)cc(OC)c1 (configuration not stated) | 0 | 6 | 2 | 97 | nt | nt | nt | nt
CCC(=O)N1c2ccc(S(=O)(=O)CCC(=O)NC3CCCC3)cc2CC1C (configuration not stated) | 0 | 0 | 0 | 93 | nt | nt | nt | nt
CC(C)C(O)(C#CCN1CCCCC1)C(C)C | 14* | 38 | 1 | 81 | 111 | 0 | 106 | 0
Cc1ocnc1C(=O)Nc1ccc(Cl)cc1 | 9.8* | 3 | 1 | 105 | 101 | 0 | 106 | 0
Cc1ncc(C(=O)O)c(C(=O)O)c1N | 5.5* | -1 | 0 | 97 | 115 | 0 | 108 | 0
COCCCNC(=O)CCC(=O)Nc1ccc2nc(N3CCOCC3)cc(C)c2c1 | 0 | -1 | 0 | 105 | nt | nt | nt | nt
COc1ccc(CNC(=O)COC(=O)CCN2C(=O)C3CC=CCC3C2=O)cc1OC (configuration not stated) | 0 | -2 | 0 | 100 | nt | nt | nt | nt
COc1ccc2cc(Br)ccc2c1CC(=O)NCCCN1CCOCC1 | 0 | 0 | 1 | 107 | nt | nt | nt | nt
COc1ccc(CNC(=O)C(c2ccco2)N(C(=O)c2snc(C(N)=O)c2N)c2cccc(OC)c2)cc1 (configuration not stated) | 0 | 23 | 0 | 107 | nt | nt | nt | nt
COc1cccc(CNC(=O)CCCc2c[nH]c3ccccc23)c1 | 0 | -2 | 0 | 98 | nt | nt | nt | nt
COc1ccc(CC(=O)Nc2ccc(NC(=O)c3ccc(Br)cc3)cc2)cc1OC | 0.8* | 1 | 2 | 92 | 99 | 0 | 98 | 0
CCCc1c(C(=O)N/N=C/c2c(OC)ccc3ccccc23)nnn1-c1nonc1N | 0 | -2 | 2 | 81 | 104 | 0 | 103 | 0
Cc1cccc(C(=O)Nc2nnc(SCC(=O)Nc3ccc4c(c3)oc3ccccc34)s2)c1 | 4.2* | -2 | 0 | 89 | 92 | 0 | 114 | 0
Cc1ccccc1OCC(=O)Nc1nnc(-c2ccncc2)s1 | 0 | 4 | 1 | 95 | 101 | 0 | 114 | 0
